According to publication PMC7862700, “An all-to-all approach to the identification of sequence-specific readers for epigenetic DNA modifications on cytosine”:

How the values were obtained:
Experiment in all cases: DAPPL (digital affinity profiling via proximity ligation, sequencing); 10 mM Tris-HCl pH 7.5, 50 mM NaCl, 1 mM DTT, 4% glycerol, room temperature, 30 min; GST-TFs on glutathione beads, 16-mer random dsDNA library, 0.1% formaldehyde crosslink after washing; high values mean tight binding
[1] = target: T1, ELK3 (Homo sapiens, UniProt P41970 1-407); settings: protein: recombinant; tags: N-terminal GST; dsDNA, one strand shown
T1 sequence: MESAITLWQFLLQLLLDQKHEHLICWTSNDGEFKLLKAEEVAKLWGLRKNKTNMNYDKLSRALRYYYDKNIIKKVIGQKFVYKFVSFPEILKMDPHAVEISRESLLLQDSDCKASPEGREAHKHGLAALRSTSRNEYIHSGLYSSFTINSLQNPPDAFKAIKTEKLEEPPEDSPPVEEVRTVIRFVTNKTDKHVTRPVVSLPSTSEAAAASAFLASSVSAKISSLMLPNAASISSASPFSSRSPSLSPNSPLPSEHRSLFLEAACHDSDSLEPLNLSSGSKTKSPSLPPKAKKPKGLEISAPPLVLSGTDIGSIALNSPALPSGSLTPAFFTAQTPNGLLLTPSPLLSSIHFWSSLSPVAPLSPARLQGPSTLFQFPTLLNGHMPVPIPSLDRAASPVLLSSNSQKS
Method in brief: (§1)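 Yeast served to express human transcription factors as GST fusions, which were then captured on glutathione beads and labelled with DNA barcodes. Pooled with a tag-only sample, they were incubated with 200 nmole of a 16-mer random double-stranded DNA library for 30 min at room temperature in Tris/NaCl/DTT/glycerol buffer, washed, crosslinked with 0.1% formaldehyde, ligated by proximity, amplified by PCR and sequenced. Dividing each hexamer's read frequency for a factor by its frequency for the tag-only sample gives the binding signal.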

[2] = target: HSF1 (Homo sapiens, UniProt Q00613 1-529); settings: protein: recombinant; tags: N-terminal GST; chain copies: 3; dsDNA, one strand shown
Method in brief: as §1

[3] = target: ELF4 (Homo sapiens, UniProt Q99607 1-663); settings: protein: recombinant; tags: N-terminal GST; dsDNA, one strand shown
Method in brief: as §1

[4] = target: T2, ELK4 (Homo sapiens, UniProt P28324-2 1-405); settings: protein: recombinant; tags: N-terminal GST; dsDNA, one strand shown
T2 sequence: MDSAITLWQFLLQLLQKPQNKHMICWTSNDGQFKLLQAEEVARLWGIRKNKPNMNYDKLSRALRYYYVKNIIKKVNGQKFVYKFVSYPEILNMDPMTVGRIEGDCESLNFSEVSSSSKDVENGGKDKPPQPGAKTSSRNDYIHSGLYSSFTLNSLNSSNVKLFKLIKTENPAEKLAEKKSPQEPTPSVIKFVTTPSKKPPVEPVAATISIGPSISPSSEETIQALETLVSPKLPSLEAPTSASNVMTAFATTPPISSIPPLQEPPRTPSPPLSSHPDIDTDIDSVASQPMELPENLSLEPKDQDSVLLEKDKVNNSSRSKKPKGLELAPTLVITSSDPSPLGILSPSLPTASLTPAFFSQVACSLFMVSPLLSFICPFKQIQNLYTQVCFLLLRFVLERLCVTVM
Method in brief: as §1

[5] = target: T3, ETV2 (Homo sapiens, UniProt O00321 1-342); settings: protein: recombinant; tags: N-terminal GST; dsDNA, one strand shown
T3 sequence: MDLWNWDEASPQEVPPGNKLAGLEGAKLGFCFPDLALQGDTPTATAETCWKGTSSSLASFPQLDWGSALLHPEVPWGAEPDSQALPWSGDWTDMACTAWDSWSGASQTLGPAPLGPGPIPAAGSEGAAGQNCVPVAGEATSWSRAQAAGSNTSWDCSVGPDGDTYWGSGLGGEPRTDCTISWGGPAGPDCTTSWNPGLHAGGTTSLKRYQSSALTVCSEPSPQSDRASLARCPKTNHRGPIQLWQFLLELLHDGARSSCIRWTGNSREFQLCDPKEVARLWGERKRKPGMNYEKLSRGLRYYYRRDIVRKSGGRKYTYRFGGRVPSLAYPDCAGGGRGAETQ
Method in brief: as §1

[6] = target: T4, ELF3 (Homo sapiens, UniProt P78545 1-371); settings: protein: recombinant; tags: N-terminal GST; dsDNA, one strand shown
T4 sequence: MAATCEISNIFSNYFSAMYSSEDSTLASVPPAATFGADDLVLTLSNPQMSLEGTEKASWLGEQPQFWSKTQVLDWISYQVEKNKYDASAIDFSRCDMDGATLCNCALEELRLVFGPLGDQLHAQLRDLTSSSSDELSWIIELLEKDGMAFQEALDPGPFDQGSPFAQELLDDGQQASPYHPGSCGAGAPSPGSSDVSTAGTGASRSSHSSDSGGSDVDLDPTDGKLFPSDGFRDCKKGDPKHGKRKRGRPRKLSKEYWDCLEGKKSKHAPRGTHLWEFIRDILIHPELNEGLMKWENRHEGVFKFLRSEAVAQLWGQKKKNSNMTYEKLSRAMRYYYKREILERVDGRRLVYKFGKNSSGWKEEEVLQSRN
Method in brief: as §1

[7] = target: CRX (Homo sapiens, UniProt O43186 1-299); settings: protein: recombinant; tags: N-terminal GST; dsDNA, one strand shown
Method in brief: as §1

[8] = target: T5, ETV7 (Homo sapiens, UniProt Q9Y603 1-341); settings: protein: recombinant; tags: N-terminal GST; dsDNA, one strand shown
T5 sequence: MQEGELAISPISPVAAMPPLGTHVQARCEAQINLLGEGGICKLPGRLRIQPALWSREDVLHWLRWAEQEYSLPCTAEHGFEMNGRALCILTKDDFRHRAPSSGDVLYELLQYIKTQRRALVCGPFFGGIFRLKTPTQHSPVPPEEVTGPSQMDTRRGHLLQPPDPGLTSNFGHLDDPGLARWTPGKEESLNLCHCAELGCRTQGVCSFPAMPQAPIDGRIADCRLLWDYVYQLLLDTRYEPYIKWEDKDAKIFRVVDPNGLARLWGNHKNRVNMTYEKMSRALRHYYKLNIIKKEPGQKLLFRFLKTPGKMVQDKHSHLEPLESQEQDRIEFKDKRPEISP
Method in brief: as §1

[9] = target: ELF1 (Homo sapiens, UniProt P32519 1-619); settings: protein: recombinant; tags: N-terminal GST; dsDNA, one strand shown
Method in brief: as §1

[10] = target: T6, EHF (Homo sapiens, UniProt Q9NZC4 1-300); settings: protein: recombinant; tags: N-terminal GST; dsDNA, one strand shown
T6 sequence: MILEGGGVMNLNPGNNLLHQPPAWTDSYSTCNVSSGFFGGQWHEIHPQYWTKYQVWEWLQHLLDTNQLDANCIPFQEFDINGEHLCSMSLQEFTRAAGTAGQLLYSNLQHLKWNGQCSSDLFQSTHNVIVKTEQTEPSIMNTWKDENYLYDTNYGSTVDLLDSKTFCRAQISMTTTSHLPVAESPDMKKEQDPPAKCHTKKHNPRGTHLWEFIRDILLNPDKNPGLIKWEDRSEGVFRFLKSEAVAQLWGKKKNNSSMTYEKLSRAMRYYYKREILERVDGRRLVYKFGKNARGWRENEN
Method in brief: as §1

[11] = target: T7, ERF (Homo sapiens, UniProt P50548 1-548); settings: protein: recombinant; tags: N-terminal GST; dsDNA, one strand shown
T7 sequence: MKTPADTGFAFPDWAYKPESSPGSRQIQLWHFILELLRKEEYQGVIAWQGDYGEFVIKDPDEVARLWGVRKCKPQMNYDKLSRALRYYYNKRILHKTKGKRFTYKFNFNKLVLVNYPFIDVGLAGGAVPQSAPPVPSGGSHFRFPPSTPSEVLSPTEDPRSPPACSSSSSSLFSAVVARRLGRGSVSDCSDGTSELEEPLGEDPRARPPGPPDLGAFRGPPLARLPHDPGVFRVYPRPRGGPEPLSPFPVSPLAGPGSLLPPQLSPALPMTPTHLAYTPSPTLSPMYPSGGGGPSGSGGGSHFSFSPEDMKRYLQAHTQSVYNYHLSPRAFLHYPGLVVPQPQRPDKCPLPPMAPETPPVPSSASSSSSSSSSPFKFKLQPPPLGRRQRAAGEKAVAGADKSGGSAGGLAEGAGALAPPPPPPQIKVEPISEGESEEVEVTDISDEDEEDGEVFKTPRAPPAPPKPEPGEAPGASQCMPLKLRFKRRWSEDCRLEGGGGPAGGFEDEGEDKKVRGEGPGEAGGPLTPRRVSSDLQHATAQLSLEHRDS
Method in brief: as §1

Chain of HSF1 (Q00613 whole entry): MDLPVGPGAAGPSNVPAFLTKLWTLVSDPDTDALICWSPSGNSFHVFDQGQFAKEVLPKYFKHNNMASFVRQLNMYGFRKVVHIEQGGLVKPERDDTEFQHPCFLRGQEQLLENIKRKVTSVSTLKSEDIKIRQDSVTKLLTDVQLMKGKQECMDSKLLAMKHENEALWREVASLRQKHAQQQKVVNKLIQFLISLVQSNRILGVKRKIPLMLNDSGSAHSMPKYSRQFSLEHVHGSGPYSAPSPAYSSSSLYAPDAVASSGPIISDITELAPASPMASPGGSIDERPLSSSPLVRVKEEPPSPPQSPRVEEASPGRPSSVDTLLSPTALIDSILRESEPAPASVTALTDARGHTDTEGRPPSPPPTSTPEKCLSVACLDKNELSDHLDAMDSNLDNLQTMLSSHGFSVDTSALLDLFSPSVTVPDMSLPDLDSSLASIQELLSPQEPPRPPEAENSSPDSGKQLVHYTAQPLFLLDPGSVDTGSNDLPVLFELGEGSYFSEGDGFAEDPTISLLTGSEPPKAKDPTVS
Chain of CRX (O43186 whole entry): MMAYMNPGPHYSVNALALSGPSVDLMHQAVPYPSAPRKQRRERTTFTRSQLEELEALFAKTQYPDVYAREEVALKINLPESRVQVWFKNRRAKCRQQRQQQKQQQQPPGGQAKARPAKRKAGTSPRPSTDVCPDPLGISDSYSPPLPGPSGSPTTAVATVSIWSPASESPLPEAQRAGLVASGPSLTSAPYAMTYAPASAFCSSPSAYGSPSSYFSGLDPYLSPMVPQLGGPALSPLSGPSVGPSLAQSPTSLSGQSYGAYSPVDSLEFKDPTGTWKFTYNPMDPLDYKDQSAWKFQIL
Chain of ELF1 (P32519 whole entry): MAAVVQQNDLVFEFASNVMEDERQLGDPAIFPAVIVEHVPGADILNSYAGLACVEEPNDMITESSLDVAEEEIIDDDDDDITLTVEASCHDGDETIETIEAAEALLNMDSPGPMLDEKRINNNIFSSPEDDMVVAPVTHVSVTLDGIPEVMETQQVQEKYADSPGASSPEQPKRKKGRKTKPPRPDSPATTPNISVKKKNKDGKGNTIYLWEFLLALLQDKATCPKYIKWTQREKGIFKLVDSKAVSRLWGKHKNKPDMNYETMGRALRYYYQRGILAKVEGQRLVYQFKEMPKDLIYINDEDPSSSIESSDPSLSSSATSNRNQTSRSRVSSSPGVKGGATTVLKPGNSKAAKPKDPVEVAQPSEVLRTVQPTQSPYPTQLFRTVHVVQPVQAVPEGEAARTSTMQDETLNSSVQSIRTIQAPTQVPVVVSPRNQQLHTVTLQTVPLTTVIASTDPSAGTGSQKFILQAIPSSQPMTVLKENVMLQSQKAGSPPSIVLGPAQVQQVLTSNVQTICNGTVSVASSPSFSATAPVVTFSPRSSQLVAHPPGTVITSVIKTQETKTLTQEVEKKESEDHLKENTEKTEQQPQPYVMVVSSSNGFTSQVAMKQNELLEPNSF
Chain of ELF4 (Q99607 whole entry): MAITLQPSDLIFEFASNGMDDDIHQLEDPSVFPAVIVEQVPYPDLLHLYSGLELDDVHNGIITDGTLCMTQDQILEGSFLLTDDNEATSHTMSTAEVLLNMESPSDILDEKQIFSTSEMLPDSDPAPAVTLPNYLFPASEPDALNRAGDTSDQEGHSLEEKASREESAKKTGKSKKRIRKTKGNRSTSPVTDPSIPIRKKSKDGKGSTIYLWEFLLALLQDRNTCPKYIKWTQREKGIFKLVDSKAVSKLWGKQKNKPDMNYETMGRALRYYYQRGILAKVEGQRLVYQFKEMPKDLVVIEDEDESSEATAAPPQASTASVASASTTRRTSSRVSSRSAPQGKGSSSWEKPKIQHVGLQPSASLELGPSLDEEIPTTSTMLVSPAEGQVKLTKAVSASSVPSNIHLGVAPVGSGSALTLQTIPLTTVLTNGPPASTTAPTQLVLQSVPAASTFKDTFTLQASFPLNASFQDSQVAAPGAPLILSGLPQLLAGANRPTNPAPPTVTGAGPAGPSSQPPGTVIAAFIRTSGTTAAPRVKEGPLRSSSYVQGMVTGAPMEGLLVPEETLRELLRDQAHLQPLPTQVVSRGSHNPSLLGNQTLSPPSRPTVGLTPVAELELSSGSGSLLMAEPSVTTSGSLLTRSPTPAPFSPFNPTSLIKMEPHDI

In the case of CCAGAA, the binding signal [1] is reported as 1 fold enrichment (6-mer frequency, TF over GST control), the binding signal [2] is reported as 3.7 fold enrichment (6-mer frequency, TF over GST control) and the binding signal [3] is reported as 1.05 fold enrichment (6-mer frequency, TF over GST control). For the same sequence, the binding signal [4] was 1.06 fold enrichment (6-mer frequency, TF over GST control), the binding signal [5] was 1.05 fold enrichment (6-mer frequency, TF over GST control) and the binding signal [6] was 1.07 fold enrichment (6-mer frequency, TF over GST control). The binding signal [7] was 1.49 fold enrichment (6-mer frequency, TF over GST control) and the binding signal [8] was 1.05 fold enrichment (6-mer frequency, TF over GST control).
With CCCAGA the binding signal [2] was 1.31 fold enrichment (6-mer frequency, TF over GST control) and the binding signal [4] was 1.01 fold enrichment (6-mer frequency, TF over GST control).
For CATTAG, the binding signal [9] was 1.05 fold enrichment (6-mer frequency, TF over GST control), the binding signal [10] was 1 fold enrichment (6-mer frequency, TF over GST control) and the binding signal [2] was 1.07 fold enrichment (6-mer frequency, TF over GST control). The binding signal [4] was 1.1 fold enrichment (6-mer frequency, TF over GST control), the binding signal [5] was 1.03 fold enrichment (6-mer frequency, TF over GST control) and the binding signal [7] was 1.26 fold enrichment (6-mer frequency, TF over GST control). For the same sequence, the binding signal [11] was 1.01 fold enrichment (6-mer frequency, TF over GST control).
